For the experiment, the target named is AMP-activated protein kinase, AMPK (Homo sapiens) (UniProt P54646+O43741+P54619+Q9UGJ0+Q9Y478+Q13131+Q9UGI9). Put plainly: AMP-dependent Kinase enzyme assay. An in vitro enzyme assay that detects ADP turnover that is directly proportional to AMPK activity. This uses naive AMPK that is activated during the assay with MK-8722. Type of experiment: functional. Set-up: scale not given: direction of the effect not stated beside the values. The settings on record: 30 µM.
Take `Cc1ccc2c(c1)cc(CN1CC[C@](C)(O)[C@H](C)C1)n2C`: the Percent Effect worked out at 9.89%.

Take `CCc1nc(C)c(CN2CCOC(Cc3ccccc3Cl)C2)[nH]1` (stereo not given): the Percent Effect is -2.77%.

Regarding `Cc1nc(C)c(C(=O)N2CCCc3c(F)ccc(F)c32)o1`, the Percent Effect is -2.55%.

`Cc1nnc(-c2cccc(C#N)c2)n1C1CCN(C2CC2)C1=O` (stereo not given): the Percent Effect was -1.74%.

As to `NC(=O)C1CCCN(Cc2ccc(C(=O)Nc3cnns3)cc2)C1` (stereo not given), the Percent Effect stood at 5.32%.

In the case of `O=C(NCc1cc(Br)cs1)Nc1cn[nH]c1`, the Percent Effect was -0.469%.

Turning to `O=S(=O)(NCc1ccnc(-n2ccnc2)c1)c1cncc(F)c1`, the Percent Effect is -5.49%.

As to `CN(C)CC(=O)N1CCN(c2cc(N3CCCC3CO)ncn2)CC1` (stereo not given), the Percent Effect was -7.31%.

As to `CN1CCN(C2CCN(C(=O)CCC3CCCC3)CC2)CC1`, the Percent Effect came to 7.72%.

On to `CCn1cnnc1CCNC(=O)c1ccc(Br)cc1F`, for which the Percent Effect was -0.992%.

Consider `O=C(O)[C@H]1C[C@@H](C(=O)NCc2ccncc2)CN(Cc2ccccc2)C1`, for which the Percent Effect is -3%.

As for `N#Cc1ccc(Cl)cc1NCC1CCOC1` (stereo not given), the Percent Effect stood at 5.95%.

On to `FC(F)(F)c1nc(NC2CCc3ncnn3C2)c2ccccc2n1` (stereo not given), for which the Percent Effect is -0.0839%.

Turning to `COc1ccc(CCN(C)C(=O)c2cc(C(C)=O)c[nH]2)cc1OC`, the Percent Effect is -3.69%.

In the case of `O=C(Nc1ccccc1OCCc1ccccn1)N1CCOCC1`, the Percent Effect was found to be 10.6%.

On to `CN1CCC(NC(=O)c2cc(Cl)cc(Br)c2O)C1=O` (stereo not given), for which the Percent Effect was 12.7%.

As to `O=C(NCc1nnc2n1CCC2)c1cn(-c2cccc(Br)c2)nn1`, the Percent Effect amounted to 2.86%.

As for `Cc1nc(O)cc(C2(C)CCCNC2)n1` (stereo not given), the Percent Effect was 19.4%.

In the case of `Cn1cc(CN2CCOC(Cc3cccc(F)c3)C2)cn1` (stereo not given), the Percent Effect turned out to be 4.61%.

Regarding `NCC1Cc2cccc(-c3ccc(O)c(F)c3)c2O1` (stereo not given), the Percent Effect turned out to be 89.9%.

`COc1coc(CN2CCCC3(CCC(=O)N(C4CC4)C3)C2)cc1=O` (stereo not given): the Percent Effect is -2.13%.

For `c1nc(N2CCCC2)ncc1CN1CCCC(CN2CCCCC2)C1` (stereo not given), the Percent Effect was -7.34%.

Consider `COc1ccc(C(=O)N2C[C@@H](O)[C@H](NCc3ncccc3C)C2)cc1`, for which the Percent Effect is -3.45%.

Take `Cc1noc(C)c1-c1n[nH]c2c1CN(S(=O)(=O)c1cccs1)CC2`: the Percent Effect came to 2.21%.

On to `O=C(NCCc1cccnc1)c1ccc2nccn2c1`, for which the Percent Effect was 0.0619%.

In the case of `Cc1cc(CN(C)C(=O)CNS(=O)(=O)c2cccs2)no1`, the Percent Effect came out at 7.18%.

Consider `Cc1ccccc1C(=O)NC[C@@H]1CCN(C(=O)c2cscn2)C[C@H]1O`, for which the Percent Effect came out at 1.22%.

Consider `O=C(NCCS(=O)(=O)N1CCN(c2ncccn2)CC1)C1CC1`, for which the Percent Effect is 1.52%.

For `Cc1cc(C)n(CC(C)NC(=O)C2(c3ccccc3F)CC2)n1` (stereo not given), the Percent Effect was -3.82%.

As for `CO[C@@H]1c2ccccc2C2(CCN(C(=O)CNC(=O)C(C)C)CC2)[C@H]1O`, the Percent Effect was found to be 13.3%.

Consider `O=C(Cn1cccnc1=O)NCc1cccnc1OCC(F)(F)F`, for which the Percent Effect is 0.146%.

Turning to `O=C1CN([C@@H]2CC[C@@H](NS(=O)(=O)c3ccc(F)cc3)[C@H]2O)CCN1`, the Percent Effect worked out at 2.53%.

Take `CCSc1cc(C(=O)N(CC(F)F)C(C)C)ccn1`: the Percent Effect was determined as 2.16%.

As for `COc1ccccc1OCc1nc2cc3c(cc2c(=O)o1)OCCCO3`, the Percent Effect was -8.93%.

As for `CCSc1cccc(NCc2cccnc2)c1`, the Percent Effect is -1.67%.

With `CCC(CNS(=O)(=O)c1cccc(C(=O)OC)c1)N1CCCC1` (stereo not given), the Percent Effect was -8.76%.

In the case of `CS(=O)(=O)c1ccc(CNC(=O)NCc2cc[nH]n2)cc1`, the Percent Effect is -5.06%.

As to `CN(C)S(=O)(=O)N1CCCCCC1c1cc(-c2ccc(F)cc2)no1` (stereo not given), the Percent Effect stood at 18%.

With `CN(C)c1ncccc1NC(=O)COCC1CC1`, the Percent Effect stood at 2.89%.

As to `O=C(c1cc(C2CC2)n[nH]1)N1C[C@H]2CC[C@](O)(c3ccccc3F)[C@H]2C1`, the Percent Effect amounted to 16%.

These data come from ChEMBL document CHEMBL3988442, “University of Dundee, Small-Polar-MMV Screening Library” (2021).
